Source: PubChem
Only some compounds are listed: those with a hit (about 9.2% of all), similar ones and a draw of the others.
HTT ATP protect: Huntington cell model cytoprotection by ATP luminescence | PC12 HTT-Q103 induced, cytoprotection, ATP luminescence, 40 h | Potency, µM (highest dose often 56.4 µM), for inactives: cytoprotection (ATP increase), usual class: activators | 230,000 tested, 0.14% active | AID 1471; active means well fitted curve in the direction sought with a large enough effect; inconclusive means small, poorly fitted or top-dose-only effect, or another doubt; inactive means no such curve, though single readings can be large; an effect the other way counts as inactive or inconclusive; further: % of control where 0% means no effect; nearly all actives have a fitted effect of over 45% in size
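PC12 cells with ecdysone-inducible HTT exon 1 Q103-GFP, induced with 100 nM tebufenozide and co-treated with library compounds in a dose series (1536-well, 1500 cells/well). Cytoprotection read as ATP content by ATPlite luminescence.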
ALDH1A1 block: inhibitors of human aldehyde dehydrogenase 1A1; P00352; Purified ALDH1A1, NADH fluorescence, propionaldehyde substrate; Potency, µM (top dose mostly 75.3 µM), inactives show at the highest dose activity, negative = inhibition, actives largely listed as inhibitors; 220,000 tested, 7.3% active; AID 1030;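 further: plate controls were no enzyme wells and a reference inhibitor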
Target sequence (P00352 whole entry, looked up): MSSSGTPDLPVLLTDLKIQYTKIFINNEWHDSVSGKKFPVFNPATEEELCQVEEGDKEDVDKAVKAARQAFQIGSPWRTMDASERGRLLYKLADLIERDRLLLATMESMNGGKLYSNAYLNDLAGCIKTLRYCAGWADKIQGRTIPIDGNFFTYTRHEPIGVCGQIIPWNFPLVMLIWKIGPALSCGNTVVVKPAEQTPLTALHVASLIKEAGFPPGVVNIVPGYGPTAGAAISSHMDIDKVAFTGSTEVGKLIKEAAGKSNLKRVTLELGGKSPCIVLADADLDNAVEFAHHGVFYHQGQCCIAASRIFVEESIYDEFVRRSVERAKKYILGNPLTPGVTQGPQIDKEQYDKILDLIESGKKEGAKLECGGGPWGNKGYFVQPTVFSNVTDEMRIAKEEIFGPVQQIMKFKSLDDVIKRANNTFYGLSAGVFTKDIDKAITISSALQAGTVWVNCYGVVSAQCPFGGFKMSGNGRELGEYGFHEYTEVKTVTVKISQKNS
HPGD block: inhibitors of human 15-hydroxyprostaglandin dehydrogenase (HPGD); purified HPGD, NADH fluorescence kinetic, PGE2 substrate; Potency, µM, for inactives: at the highest dose activity change, negative = inhibition, usual class: inhibitors; 150,000 tested, 4.3% active; further: on the % scale 0 is the no-effect control and ±100 the full control effect
Target sequence (P15428 whole entry, looked up): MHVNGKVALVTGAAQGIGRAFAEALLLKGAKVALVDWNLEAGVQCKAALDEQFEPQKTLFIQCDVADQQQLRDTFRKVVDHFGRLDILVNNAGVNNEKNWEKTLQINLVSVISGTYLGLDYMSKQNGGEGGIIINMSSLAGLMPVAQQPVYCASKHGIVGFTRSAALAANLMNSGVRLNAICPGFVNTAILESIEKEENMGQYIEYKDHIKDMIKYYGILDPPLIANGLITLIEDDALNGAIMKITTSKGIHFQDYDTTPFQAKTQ
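20 nM HPGD preincubated 15 min at room temperature with compound in 50 mM Tris-HCl pH 8, 0.01% Tween 20. Started with 1 mM NAD+ and 30 uM prostaglandin E2; NADH fluorescence (360/450 nm) read 5 times over 30-s intervals, last minus first.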
HttQ103 aggreg: inhibitors of mutant huntingtin aggregate formation in PC12 cells. Potency, µM (series often up to 46.1 µM), inactives show at the top dose activity change, negative = inhibition, most hits filed as inhibitors. PC12 HttQ103-GFP aggregates, Acumen cytometry, 40 h. 220,000 tested, 1.1% active; active means well fitted curve in the direction sought with a large enough effect; inconclusive means small, poorly fitted or top-dose-only effect, or another doubt; inactive means no such curve, though single readings can be large; an effect the other way counts as inactive or inconclusive; further: on the % scale 0 is the no-effect control and ±100 the full control effect; nearly all actives have a fitted effect of over 60% in size
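Using laser scanning cytometry, GFP-positive aggregates were counted after lysis of PC12 cells induced with 100 nM tebufenozide to express HTT exon 1 Q103–GFP. Compounds were tested in titration.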
Lamin A splicing: changes lamin A minigene splicing in HeLa cells; 200,000 tested, 0.01% active; Potency, µM (titrated, usually from 46.1 µM), inactives show at the top dose ratio change, negative = inhibition, usual class: inhibitors; AID 1487; HeLa LMNA splicing GFP/RFP minigene ratio, 48 h; active means well fitted inhibition curve with a large enough effect in the signal ratio, with a control signal flat, not every such curve was filed as active; inconclusive means small, poorly fitted or top-dose-only effect, or effect the other way, or a change in a side signal; the % refers to the signal ratio; further: on the % scale 0 is the no-effect control and ±100 the full control effect
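Read-out is the ratio of GFP to DsRed2 object intensity, acquired by 488 nm laser-scanning cytometry on HeLa lamin A-EGFP minigene reporter cells. Compound incubation 48 hrs at 37 °C in Opti-MEM with 2% FBS; DMSO 0.5% final.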
KDM4E inh: JMJD2E (human) inhibition. 230,000 tested, 1.6% active. AID 2147. B2RXH2. JMJD2E catalytic domain, FDH-coupled NADH fluorescence (FDH is formaldehyde dehydrogenase). Potency, µM (highest dose often 57.1 µM), without a hit: at the highest dose activity change, negative = inhibition, most hits filed as inhibitors;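 further: 0% = wells with enzyme and -100% = buffer wells without enzyme; nearly all actives have a fitted effect of over 50% in size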
* = called active by the depositor; u = inconclusive; x = no result given; ! = a repeat was not active; [ ] = another dose, or the depositor's remark. Unless noted, the call rests on the fitted dose curve; in most records, active means well fitted inhibition curve with a large enough effect (not every such curve was filed as active); inconclusive means small, poorly fitted or top-dose-only effect, or another doubt; inactive means no such curve, though single readings can be large or run the other way. Potency means the concentration at half of the fitted maximal effect.

SMILES | HTT ATP protect | ALDH1A1 block | HPGD block | HttQ103 aggreg | Lamin A splicing | KDM4E inh
Cc1ccc(/C=N/c2sc(Cc3ccccc3)c(C)c2C(N)=O)o1 | x | u | -5% | -6% | 0% | -5%
COc1ccc(Nc2ncnc3ccccc23)cc1 | 1% | 14% | -4% | 11µM* | -3% | 6%
O=c1c2c(-c3ccc([N+](=O)[O-])cc3)csc2nc2n1CCC2 | -18%[1.9 µM] | 7.1µM* | 22µM* | -20% | 15% | 3%
CCCCCCCCCn1ccc(=N)cc1 | -34%[10 µM] | x | x | -32%[9.22 µM] | x | 8%
O=C(COC(=O)c1cc[n+]([O-])cc1)Nc1ccccc1Sc1ccccc1 | -12%[10 µM] | 11µM* | x | 18% | -7%[46 µM] | 14%
COc1ccccc1NC(=O)C(=N\O)/C(C)=N/O | 35%[10 µM] | 4% | -11% | 1% | -6% | 1%
Cc1cc(C)n(-c2nc(Nc3ccccc3C(F)(F)F)nc(-n3nc(C)cc3C)n2)n1 | 11%[1.9 µM] | 3% | -10% | 10µM* | u | 5%
COc1ccc(-c2n[nH]c(=S)n2/N=C/C=C\c2ccccc2OC)cc1 | -31%[10 µM] | u | 0.89µM* | 21% | u | u
O=C1N/C(=N/N=C/c2ccccc2)SC1(c1ccccc1)c1ccccc1 | -5% | 2% | -22% | 7% | 15% | -4%
Cc1cc(-c2csc(NCc3ccccc3)n2)c(C)n1C | -12% | 20µM* | x | 10% | -8%[46 µM] | 28µM*
N=C1SCC(=O)N1c1ncc(Cc2cccc(Cl)c2)s1 | 32%[10 µM] | 4% | x | 38%[9.22 µM] | u | 6%
Cc1cccc(-c2noc(-c3ccccc3C(=O)NCC3CCCO3)n2)c1 (stereo not drawn) | -66%[0.074 µM] | 16µM* | -8% | -57% | -2% | -3%
COc1cc(C(=O)N/N=C/c2sc(=O)n(-c3ccccc3)c2Cl)cc(OC)c1OC | -8%[10 µM] | u | -1% | u | -24% | 4%
Cc1ccc(C2CC(=O)Oc3ccc(C(C)(C)C)cc32)cc1 (stereo not drawn) | 28µM* | -13% | -23% | x | x | x
CCN(CC)C(=O)COc1ccc(CC(=O)O)cc1OC | -14% | -1% | -3% | -14% | 2% | 1%
CC1=C(\C=C/C(C)=C/C=C\C(C)=C\CO)C(C)(C)CCC1 | 14% | x | x | x | x | x
O=C(CCl)Nc1cc2[nH]c(=O)[nH]c2cc1Br | -140% | 2µM* | x | u | u | -8%
CCN(CC)S(=O)(=O)c1ccc(N2CCOCC2)c(NC(=O)CNCCc2ccccc2)c1 | 0%[10 µM] | 11µM* | x | 9%[9.22 µM] | x | u
CNc1nc(-c2ccccc2)[n+](-c2ccc(C)cc2)s1 | 2%[10 µM] | 2.5µM* | x | 13% | u | -3%
Cc1snc(SCC(=O)c2ccc([N+](=O)[O-])cc2)c1C#N | u | 2.8µM* | x | -6% | x | 4.5µM*
COc1ccc(C(N)=S)c(OC)c1 | x | 13µM* | 40µM* | 3% | 11% | -1%
Cc1c(Cl)cccc1NC(=O)Cn1c(=O)nc(-c2ccccc2)c2ccccc21 | x | x | x | x | 4%[46 µM] | x
Cc1cc(=O)oc2cc(OCC(=O)OCC(=O)N(C)C3CCS(=O)(=O)C3)ccc12 (stereo not drawn) | -1%[10 µM] | x | x | -19%[9.22 µM] | x | u
COc1cc(OC)c2c(O)c3c(c(-c4c5c(c(O)c6c(OC)cc(OC)cc46)CO[C@@H](C)[C@H]5O)c2c1)[C@H](O)[C@H](C)OC3 | 1%[10 µM] | u | x | -5%[9.22 µM] | x | u
O=C(Oc1ccccc1)N1CCC2(CC1)CN(c1ncccn1)C2 | -11% | u | u | x | x | x
SMILES | HTT ATP protect | ALDH1A1 block | HPGD block | HttQ103 aggreg | Lamin A splicing | KDM4E inh
CN(C)S(=O)(=O)c1ccc(NC(=O)CN2CCCc3ccccc32)cc1 | x | 18µM* | x | 18% | x | 10%
CN1CCc2cc3c(cc2[C@@H]1[C@@H]1C(=O)Oc2c1ccc1c2OCO1)OCO3 | -8% | 7% | -7% | x | x | 9%
CCCOc1ccccc1C(=O)N1CCC(c2nc3ccccc3s2)CC1 | x | x | x | x | -11%[46 µM] | x
Cc1cccc(OCCn2nc(C(=O)O)c3ccccc3c2=O)c1 | -8% | -12% | 28µM* | 15% | 14% | 0%
O=C(OCC(=O)N1CCN(C(=O)c2ccco2)CC1)c1ccccc1C(=O)c1ccccc1 | -9%[10 µM] | -5% | -1% | -6% | -2% | 6%
COc1ccc(C(C)=O)cc1COC(=O)c1cccc(N(C)C)c1 | -13% | u | u | 3% | u | u
O=C(O)CCc1ccc(S(=O)(=O)NCCc2ccccc2)cc1 | 4% | 1.8µM* | x | -7% | -2% | -2%
O=C(C1COc2ccccc2O1)N1CCN(c2ccccc2Cl)CC1 (stereo not drawn) | -39% | -5% | x | -10% | u | -1%
COc1ccc(Oc2cnn(-c3ccccc3)c(=O)c2Br)cc1 | -8%[10 µM] | 25µM* | x | 2% | x | 4%
CCCCc1nc2c(c3c1C[C@H](C)OC3)CN(C(=O)Cc1cccc(OC)c1)CC2 | -15%[10 µM] | 7%[13.5 µM] | -7% | x | -6%[9.22 µM] | 1%[11.4 µM]
O=C(/C=C/c1ccco1)Nc1cc(Cl)ccc1C(=O)O | -19%[10 µM] | u | 32µM* | 1% | -21% | 1%
CCCNS(=O)(=O)c1ccc(CCC(=O)Nc2ccc3c(c2)OCO3)cc1 | -7%[10 µM] | u | 2% | -12% | u | 2%
O=C(NCc1ccccc1Cl)c1ccc(Cn2c(SCc3ccccc3)nc3cccnc32)cc1 | x | x | x | x | 9%[46 µM] | x
CCCc1cc(=O)[nH]c(SCc2ccc(Cl)cc2)n1 | 16% | 1% | 16µM* | -14% | 21% | 13%
CC1=NN(c2ccc(C(=O)OC(C)C)cc2)C(=O)/C1=C\C=C\c1ccco1 | -24%[10 µM] | u | -23% | 12% | -6% | 4%
Cc1ccc(N2C(=O)CC(Sc3ncccc3C(=O)O)C2=O)cc1 (stereo not drawn) | -28% | -14% | x | 8% | x | -5%
CCOc1ccc(C(=O)CCN2CCCCC2)cc1 | 16% | 0.016µM* | u | -1% | u | 3%
O=c1c2ccccc2nnn1Cc1ccccc1Cl | -45% | -8% | x | -2%[9.22 µM] | u | -6%
COC(=O)[C@]1(C)CCC(c2ccc(C)cc2)=C(CC(=O)O)C1 | 3%[10 µM] | -5%[13.5 µM] | -7% | x | x | x
COc1ccccc1N1CCN(Cc2ccc(O)c3ncccc23)CC1 | -77%[10 µM] | -7% | -13% | 1.1µM* | u | 1%
C=CCNC(=O)c1ccc(CNS(=O)(=O)c2ccc(NC(C)=O)cc2)cc1 | 13% | -5% | 20µM* | 26% | 9% | -4%
COC(=O)c1cc(=O)nc2scc(C)n12 | -28% | 22µM* | -7% | 0% | 4% | -2%
CCOC(=O)N1CCN(c2ncnc3c2oc2nc(C(C)C)c4c(c23)CCC4)CC1 | 11%[0.074 µM] | 1µM* | u | 2% | 9% | 2%
CN(C)CCNC(=O)c1sc2cccc(F)c2c1Cl | -8% | 14µM* | x | -3% | u | -1%
O=C(Nc1nc2ccccc2s1)C1CCN(S(=O)(=O)c2cc([N+](=O)[O-])ccc2Cl)CC1 | -17%[10 µM] | x | x | u | x | -18%
CC[C@H](C)[C@@H](NC(=O)O[C@@H]1C(=O)c2cc(Br)ccc2O[C@H]1c1ccc2c(c1)OCO2)C(=O)OC | -6% | 25µM*! | -5% | 5% | 12% | 6%
